Data taken from the supplement of paper PMC11732987, “Enantioselective OTUD7B fragment discovery through chemoproteomics screening and high-throughput optimisation” (Communications Chemistry, 2025).

Columns and labels:
Test in all cases: log2 ratio of Biotin-Ahx-Ub-VS probe labelling (fragment/DMSO); higher = less target engagement (more negative = stronger competition), active = hit call of the paper (q ≤ 0.05, log2 ratio ≤ -1)
Details in all cases: compound concentration: 200 uM; treatment time: 3 h
USP34 = USP34 (UniProt Q70CQ2)
USP34, sequence (Q70CQ2 whole entry, the tested form may be a part): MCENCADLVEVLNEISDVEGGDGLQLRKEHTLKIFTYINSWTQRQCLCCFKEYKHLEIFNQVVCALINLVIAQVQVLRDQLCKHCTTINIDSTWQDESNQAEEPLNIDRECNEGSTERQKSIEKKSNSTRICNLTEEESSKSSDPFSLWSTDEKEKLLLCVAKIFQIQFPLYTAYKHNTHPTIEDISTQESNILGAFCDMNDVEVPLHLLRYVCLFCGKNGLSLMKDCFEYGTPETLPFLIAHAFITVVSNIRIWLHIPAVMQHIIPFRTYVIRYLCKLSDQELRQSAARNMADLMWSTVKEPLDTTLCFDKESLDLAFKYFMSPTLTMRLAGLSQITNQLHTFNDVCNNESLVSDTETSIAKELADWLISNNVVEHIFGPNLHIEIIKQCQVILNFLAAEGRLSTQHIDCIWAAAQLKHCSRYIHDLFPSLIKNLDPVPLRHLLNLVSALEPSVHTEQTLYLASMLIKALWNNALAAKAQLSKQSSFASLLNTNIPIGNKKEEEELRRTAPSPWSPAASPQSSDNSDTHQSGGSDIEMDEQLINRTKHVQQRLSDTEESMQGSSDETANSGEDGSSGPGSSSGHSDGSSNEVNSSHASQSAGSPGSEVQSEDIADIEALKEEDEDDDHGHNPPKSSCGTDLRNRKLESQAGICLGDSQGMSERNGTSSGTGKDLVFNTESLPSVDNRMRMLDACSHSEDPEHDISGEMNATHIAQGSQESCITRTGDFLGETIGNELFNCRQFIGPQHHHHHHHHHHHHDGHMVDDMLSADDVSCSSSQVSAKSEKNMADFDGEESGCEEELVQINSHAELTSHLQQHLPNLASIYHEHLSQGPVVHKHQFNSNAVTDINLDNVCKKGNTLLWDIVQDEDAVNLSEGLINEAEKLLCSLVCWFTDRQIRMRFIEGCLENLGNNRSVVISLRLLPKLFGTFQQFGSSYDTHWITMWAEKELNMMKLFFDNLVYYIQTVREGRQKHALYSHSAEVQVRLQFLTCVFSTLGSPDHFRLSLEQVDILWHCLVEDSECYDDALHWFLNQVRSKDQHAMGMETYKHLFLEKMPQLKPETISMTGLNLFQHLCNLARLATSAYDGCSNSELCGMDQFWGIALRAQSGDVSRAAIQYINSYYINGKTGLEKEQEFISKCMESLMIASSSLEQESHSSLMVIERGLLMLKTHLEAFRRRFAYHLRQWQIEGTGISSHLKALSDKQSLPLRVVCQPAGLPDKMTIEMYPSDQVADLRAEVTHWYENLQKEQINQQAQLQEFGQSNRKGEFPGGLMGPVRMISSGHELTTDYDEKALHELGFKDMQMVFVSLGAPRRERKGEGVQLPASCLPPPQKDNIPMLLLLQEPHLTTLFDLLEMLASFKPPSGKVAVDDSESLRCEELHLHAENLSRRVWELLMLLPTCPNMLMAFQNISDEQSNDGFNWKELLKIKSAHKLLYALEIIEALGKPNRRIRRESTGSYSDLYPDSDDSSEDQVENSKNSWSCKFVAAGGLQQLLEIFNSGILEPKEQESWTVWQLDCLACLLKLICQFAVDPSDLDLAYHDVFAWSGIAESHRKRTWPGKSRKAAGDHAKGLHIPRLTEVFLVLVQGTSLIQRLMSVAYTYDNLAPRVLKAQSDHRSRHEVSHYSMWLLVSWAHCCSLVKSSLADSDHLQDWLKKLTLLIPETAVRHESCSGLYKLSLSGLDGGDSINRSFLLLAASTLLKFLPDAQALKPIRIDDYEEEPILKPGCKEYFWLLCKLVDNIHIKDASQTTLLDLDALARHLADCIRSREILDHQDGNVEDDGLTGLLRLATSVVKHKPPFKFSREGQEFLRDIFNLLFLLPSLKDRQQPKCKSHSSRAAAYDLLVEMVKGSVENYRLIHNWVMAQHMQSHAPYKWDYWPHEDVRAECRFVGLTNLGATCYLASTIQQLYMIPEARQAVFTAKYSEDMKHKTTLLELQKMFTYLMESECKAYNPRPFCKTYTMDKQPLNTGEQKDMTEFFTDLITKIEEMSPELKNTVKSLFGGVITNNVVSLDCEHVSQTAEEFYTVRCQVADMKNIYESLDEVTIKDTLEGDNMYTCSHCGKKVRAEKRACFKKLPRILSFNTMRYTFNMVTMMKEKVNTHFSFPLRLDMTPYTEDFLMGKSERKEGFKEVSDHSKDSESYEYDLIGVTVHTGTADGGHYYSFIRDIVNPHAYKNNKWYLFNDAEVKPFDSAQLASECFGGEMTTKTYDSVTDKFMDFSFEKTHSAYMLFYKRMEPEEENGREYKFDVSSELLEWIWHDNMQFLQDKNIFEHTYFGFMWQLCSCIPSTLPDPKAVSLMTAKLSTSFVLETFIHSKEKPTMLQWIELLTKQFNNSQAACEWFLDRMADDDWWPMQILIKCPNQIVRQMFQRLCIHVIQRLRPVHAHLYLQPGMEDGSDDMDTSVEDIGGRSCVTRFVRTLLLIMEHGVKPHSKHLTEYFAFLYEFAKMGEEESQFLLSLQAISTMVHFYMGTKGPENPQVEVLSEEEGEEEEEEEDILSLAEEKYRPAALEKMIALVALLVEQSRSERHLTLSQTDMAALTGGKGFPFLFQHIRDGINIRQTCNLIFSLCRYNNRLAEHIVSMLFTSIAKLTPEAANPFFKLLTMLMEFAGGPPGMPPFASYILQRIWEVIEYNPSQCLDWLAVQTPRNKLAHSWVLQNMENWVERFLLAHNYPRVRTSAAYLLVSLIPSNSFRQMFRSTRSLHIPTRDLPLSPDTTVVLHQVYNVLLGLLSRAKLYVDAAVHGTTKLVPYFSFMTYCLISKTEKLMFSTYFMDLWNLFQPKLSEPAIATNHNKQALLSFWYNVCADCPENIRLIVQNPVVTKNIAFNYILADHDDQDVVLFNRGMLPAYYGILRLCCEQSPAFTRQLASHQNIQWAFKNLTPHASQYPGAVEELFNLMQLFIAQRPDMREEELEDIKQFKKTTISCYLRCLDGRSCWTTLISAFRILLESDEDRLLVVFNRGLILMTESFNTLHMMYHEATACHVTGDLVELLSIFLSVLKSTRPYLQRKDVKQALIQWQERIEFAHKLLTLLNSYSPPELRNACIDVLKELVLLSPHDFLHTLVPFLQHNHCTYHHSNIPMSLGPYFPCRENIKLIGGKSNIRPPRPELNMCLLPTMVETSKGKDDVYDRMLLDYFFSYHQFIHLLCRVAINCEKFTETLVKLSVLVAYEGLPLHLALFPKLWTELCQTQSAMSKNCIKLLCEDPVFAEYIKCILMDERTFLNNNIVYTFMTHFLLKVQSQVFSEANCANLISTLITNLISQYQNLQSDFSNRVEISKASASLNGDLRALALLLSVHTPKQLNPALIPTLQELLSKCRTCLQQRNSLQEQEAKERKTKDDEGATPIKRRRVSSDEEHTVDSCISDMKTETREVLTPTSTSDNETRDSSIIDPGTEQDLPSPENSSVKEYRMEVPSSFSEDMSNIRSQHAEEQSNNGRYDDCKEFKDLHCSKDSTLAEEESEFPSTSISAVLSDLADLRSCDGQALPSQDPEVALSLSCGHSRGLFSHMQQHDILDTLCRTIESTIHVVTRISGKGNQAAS
Procedure, shortened: (§1)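 Triplicate samples of HEK293T lysate, 495 µg each, received fragment at 200 µM or vehicle for 3 h, followed by Biotin-Ahx-Ub-VS (0.5 µM final) for 1 h. After NeutrAvidin enrichment of labelled DUBs and LysC/trypsin digestion, peptides were run by diaPASEF LC-MS/MS. The values are average log2 fragment/vehicle ratios from global-median-normalised Spectronaut label-free quantities, tested by unpaired t-test on proteins having ≥2 unique peptides.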

USP36 = biological target: T1, USP36 (UniProt Q9P275)
T1 sequence (whole entry): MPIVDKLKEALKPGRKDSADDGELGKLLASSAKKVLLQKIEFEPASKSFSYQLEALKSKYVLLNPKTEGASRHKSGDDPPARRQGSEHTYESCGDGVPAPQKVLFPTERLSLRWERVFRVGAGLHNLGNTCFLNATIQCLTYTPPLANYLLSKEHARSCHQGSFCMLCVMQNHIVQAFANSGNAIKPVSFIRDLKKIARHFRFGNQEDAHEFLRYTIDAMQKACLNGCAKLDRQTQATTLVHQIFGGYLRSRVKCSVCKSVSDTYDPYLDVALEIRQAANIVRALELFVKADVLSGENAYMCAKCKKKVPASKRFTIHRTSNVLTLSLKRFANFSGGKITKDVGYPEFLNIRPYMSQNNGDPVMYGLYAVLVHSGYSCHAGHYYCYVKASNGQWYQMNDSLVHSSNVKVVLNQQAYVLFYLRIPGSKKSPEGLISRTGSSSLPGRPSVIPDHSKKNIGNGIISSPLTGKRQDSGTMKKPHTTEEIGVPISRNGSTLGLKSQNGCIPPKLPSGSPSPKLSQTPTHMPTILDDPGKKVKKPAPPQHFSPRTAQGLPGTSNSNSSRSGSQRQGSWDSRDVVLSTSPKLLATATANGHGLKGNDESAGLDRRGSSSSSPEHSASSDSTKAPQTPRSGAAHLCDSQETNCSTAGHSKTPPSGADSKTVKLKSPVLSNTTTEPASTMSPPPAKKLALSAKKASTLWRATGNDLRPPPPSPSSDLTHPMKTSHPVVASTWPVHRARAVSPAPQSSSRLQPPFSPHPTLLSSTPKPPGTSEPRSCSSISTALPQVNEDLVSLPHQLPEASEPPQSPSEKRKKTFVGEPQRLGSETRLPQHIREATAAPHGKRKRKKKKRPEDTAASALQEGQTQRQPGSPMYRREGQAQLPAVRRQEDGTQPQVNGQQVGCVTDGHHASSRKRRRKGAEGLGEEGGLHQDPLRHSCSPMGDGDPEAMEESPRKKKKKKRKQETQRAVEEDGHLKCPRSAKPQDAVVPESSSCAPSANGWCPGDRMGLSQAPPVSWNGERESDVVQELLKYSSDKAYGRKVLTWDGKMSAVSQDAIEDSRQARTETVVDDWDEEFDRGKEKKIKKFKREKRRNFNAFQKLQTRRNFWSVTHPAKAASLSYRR
Procedure, shortened: as §1

USP38 = biological target: T2, USP38 (UniProt Q8NB14)
T2 sequence (whole entry): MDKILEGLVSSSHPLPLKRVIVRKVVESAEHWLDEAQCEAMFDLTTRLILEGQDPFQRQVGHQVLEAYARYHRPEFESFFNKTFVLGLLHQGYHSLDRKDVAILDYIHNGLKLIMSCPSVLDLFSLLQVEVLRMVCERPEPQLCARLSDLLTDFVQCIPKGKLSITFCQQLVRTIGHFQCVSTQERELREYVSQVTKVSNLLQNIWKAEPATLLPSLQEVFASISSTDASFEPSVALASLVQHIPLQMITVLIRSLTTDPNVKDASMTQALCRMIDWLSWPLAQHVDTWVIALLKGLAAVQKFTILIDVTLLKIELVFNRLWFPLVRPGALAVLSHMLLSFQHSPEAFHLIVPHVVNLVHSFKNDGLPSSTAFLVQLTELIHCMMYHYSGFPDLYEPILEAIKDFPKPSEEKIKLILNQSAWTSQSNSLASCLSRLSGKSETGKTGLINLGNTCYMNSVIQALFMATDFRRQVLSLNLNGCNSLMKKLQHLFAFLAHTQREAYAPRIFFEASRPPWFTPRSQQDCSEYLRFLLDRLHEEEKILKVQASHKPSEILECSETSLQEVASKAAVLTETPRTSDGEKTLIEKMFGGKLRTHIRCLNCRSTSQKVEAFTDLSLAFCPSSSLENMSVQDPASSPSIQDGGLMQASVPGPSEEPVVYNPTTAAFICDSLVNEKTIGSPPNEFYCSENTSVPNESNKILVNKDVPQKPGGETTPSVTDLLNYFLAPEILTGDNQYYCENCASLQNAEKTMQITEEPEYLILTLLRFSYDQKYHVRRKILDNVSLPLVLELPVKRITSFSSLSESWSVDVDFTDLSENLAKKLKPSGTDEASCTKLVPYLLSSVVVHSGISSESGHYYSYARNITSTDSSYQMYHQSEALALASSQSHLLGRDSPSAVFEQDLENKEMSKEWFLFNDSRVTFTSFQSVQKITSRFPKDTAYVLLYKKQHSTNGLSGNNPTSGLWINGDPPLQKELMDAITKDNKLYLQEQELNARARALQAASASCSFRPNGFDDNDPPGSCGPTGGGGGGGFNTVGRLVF
Procedure, shortened: as §1

USP39 = biological target: T3, USP39 (UniProt Q53GS9)
T3 sequence (whole entry): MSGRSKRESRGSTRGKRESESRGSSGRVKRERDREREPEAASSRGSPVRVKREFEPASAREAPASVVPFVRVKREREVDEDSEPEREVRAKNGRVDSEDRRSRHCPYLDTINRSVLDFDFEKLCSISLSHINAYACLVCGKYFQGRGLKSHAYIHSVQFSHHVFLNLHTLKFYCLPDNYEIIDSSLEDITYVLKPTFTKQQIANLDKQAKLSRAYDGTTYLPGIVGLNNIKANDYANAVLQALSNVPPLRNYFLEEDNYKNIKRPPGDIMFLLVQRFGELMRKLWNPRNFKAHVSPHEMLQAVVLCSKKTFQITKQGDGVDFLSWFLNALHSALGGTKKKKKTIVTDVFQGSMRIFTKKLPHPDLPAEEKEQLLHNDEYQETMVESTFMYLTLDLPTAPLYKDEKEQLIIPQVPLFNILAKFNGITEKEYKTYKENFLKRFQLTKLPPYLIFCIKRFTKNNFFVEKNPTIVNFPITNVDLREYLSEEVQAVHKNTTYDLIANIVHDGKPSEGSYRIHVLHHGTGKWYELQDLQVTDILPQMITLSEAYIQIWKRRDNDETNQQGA
Procedure, shortened: as §1

USP4 = biological target: T4, USP4 (UniProt Q13107)
T4 sequence (whole entry): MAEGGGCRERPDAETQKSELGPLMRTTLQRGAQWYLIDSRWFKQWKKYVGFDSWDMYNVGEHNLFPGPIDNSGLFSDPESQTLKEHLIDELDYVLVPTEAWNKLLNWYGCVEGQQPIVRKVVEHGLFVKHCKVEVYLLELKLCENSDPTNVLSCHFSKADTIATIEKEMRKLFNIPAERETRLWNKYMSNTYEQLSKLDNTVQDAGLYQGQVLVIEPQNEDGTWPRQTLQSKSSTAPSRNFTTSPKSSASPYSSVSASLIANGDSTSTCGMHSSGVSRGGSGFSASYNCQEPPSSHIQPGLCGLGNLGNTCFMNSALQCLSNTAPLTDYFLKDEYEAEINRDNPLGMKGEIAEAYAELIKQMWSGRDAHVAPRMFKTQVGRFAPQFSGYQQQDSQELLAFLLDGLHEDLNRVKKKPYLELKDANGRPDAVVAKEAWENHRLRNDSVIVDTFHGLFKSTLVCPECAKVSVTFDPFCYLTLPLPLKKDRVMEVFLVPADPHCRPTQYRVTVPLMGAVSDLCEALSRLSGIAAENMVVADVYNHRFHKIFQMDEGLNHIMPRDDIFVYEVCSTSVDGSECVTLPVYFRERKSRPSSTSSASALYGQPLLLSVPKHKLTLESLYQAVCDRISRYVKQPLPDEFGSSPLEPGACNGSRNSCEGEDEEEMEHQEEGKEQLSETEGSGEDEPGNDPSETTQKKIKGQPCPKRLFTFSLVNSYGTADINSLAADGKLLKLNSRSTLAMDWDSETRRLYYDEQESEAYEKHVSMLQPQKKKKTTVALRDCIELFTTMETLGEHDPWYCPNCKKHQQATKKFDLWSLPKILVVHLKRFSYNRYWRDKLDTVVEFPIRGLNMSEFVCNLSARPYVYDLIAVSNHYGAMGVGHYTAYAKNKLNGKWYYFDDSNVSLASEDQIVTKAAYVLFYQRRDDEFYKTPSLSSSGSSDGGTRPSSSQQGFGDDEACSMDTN
Procedure, shortened: as §1

Measured: log2 ratio of Biotin-Ahx-Ub-VS probe labelling

Cc1noc(N2CCN(C(=O)CCl)CC2)n1.Cl
inactive: USP34 0.028 | USP36 -0.0365 | USP38 -0.0491 | USP39 0.251 | USP4 0.0534
